Results as given in PubChem BioAssay.
Entries with a potency or affinity are not part of this list. Inconclusive results are not listed. The source made the active and inactive calls. Unless noted, no rule for the calls is given here.

How the values were obtained:
[1] = RMG-1 ovarian cancer cell viability loss – cherry-pick, dose response (AID 687029;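 active = signal drop whose fitted half-maximal concentration is at most twice the top valid dose, in every test run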;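 also: cells exposed to compound for 96 hours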)
[2] = IOSE-T80 viability loss, PAX8-independent line – cell-based, cherry-pick, selectivity assay for PAX8 inhibitor project, dose response (AID 687032;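 active = fitted half-maximal concentration for viability loss no higher than twice the top valid dose, in every repeat run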;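 also: cells exposed to compound for 96 h before reading; 0% = neutral control wells and -100% = 2 µM mitoxantrone kill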)
[3] = CMV-driven luciferase expression suppression in HEK293 – cell-based, luminescence, dry powder, counter-screen for Pax8 inhibitor project, dose response (AID 743020;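 active = signal-lowering compounds whose fitted half-maximal concentration is at or below twice the top tested dose in every run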;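 also: HEK293 cells stably expressing the CMV luciferase reporter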)
[4] = general cell-killing toxicity readout – plate reader, dry powder samples, cytotoxicity control for PAX8 inhibitor project, dose response (AID 743021)
[5] = IGROV1 cell killing – plate reader, dry powder samples, PAX8 inhibitor project, dose response (AID 743043);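 also: more negative means fewer viable cells or more cytotoxicity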
[6] = OVCAR-3 cell viability loss – plate reader, dry powder samples, PAX8 inhibitor project, dose response (AID 743044); settings: max activity: at 35 µM, active compounds read low unless noted
[7] = toxicity toward immortalized ovarian surface epithelium – cell-based, plate reader, dry powder samples, cytotoxicity control for PAX8 inhibitor project, dose response (AID 743045);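 also: 0% = neutral control median and -100% = positive control median; more negative values mean more cell killing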
[8] = A2780 cell killing – plate reader, dry powder samples, cytotoxicity control, dose response (AID 743046);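 also: 0% = neutral control wells and -100% = cytotoxic reference compound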
[9] = OVCAR8 cell viability loss – plate reader, dry powder samples, PAX8 project, dose response (AID 743197)

Measured: max activity

C[C@H](CO)N1C[C@H](C)[C@@H](CN(C)Cc2ccc(-c3ccccc3)cc2)Oc2ccc(NC(=O)Cc3ccccc3)cc2CC1=O
inactive: [1] | [2] | [3] | [4] | [5] | [6] -13.7% [at 0.5 µM, active compounds read low] | [7] | [8] | [9]

C[C@@H]1CCCCO[C@H](CN(C)Cc2ccc(C(F)(F)F)cc2)[C@H](C)CN([C@H](C)CO)C(=O)c2cc(NS(=O)(=O)c3ccc(F)cc3)ccc2O1
inactive: [1] | [2] | [3] | [4] | [5] | [6] -10.2% | [7] | [8] | [9]

Cc1ccc(S(=O)(=O)Nc2ccc3c(c2)C(=O)N([C@@H](C)CO)C[C@@H](C)[C@@H](CN(C)Cc2ccc(C(F)(F)F)cc2)OCCCC[C@@H](C)O3)cc1
inactive: [1] | [2] | [3] | [4] | [5] | [6] -26.4% [at 8 µM, active compounds read low] | [7] | [8] | [9]

CN1C[C@@H]2[C@H](c3ccccc31)[C@H](CO)N2Cc1ccccc1Cl
inactive: [1] | [2] | [3] | [4] | [5] | [6] 22.5% | [7] | [8] | [9]

CO[C@H]1CN(C)C(=O)c2cc(NC(=O)c3nc4ccccc4s3)ccc2OC[C@H](C)N(Cc2cccnc2)C[C@H]1C
inactive: [1] | [2] | [3] | [4] | [5] | [6] 15.1% [at 0.26 µM, active compounds read low] | [7] | [8] | [9]

Cc1ccc(S(=O)(=O)N(C)C[C@@H]2OCCCC[C@H](C)Oc3ccc(NS(=O)(=O)c4ccc(Cl)cc4)cc3C(=O)N([C@H](C)CO)C[C@H]2C)cc1
inactive: [1] | [2] | [3] | [4] | [5] | [6] 19.8% [at 0.5 µM, active compounds read low] | [7] | [8] | [9]

C[C@@H]1CN([C@H](C)CO)C(=O)c2cc(NS(=O)(=O)c3ccc(F)cc3)ccc2O[C@@H]1CN(C)Cc1ccc(C(F)(F)F)cc1
inactive: [1] | [2] | [3] | [4] | [5] | [6] -4.85% | [7] | [8] | [9]

C[C@H](CO)N1C[C@H](C)[C@H](CN(C)C(=O)NC2CCCCC2)Oc2cc(C#Cc3ccc(F)cc3)ccc2S1(=O)=O
inactive: [1] | [2] | [3] | [4] | [5] | [6] -20.7% | [7] | [8] | [9]

CCCC#Cc1ccc([C@@H]2[C@H]3CN(S(=O)(=O)c4ccccc4F)CCCCN3[C@H]2CO)cc1
inactive: [1] | [2] | [3] | [4] | [5] | [6] 36.9% [at 8 µM, active compounds read low] | [7] | [8] | [9]

C[C@H]1CN([C@@H](C)CO)C(=O)c2c(c3ccccc3n2C)-c2ccccc2CO[C@@H]1CN(C)Cc1ccc(-c2ccccc2)cc1
inactive: [1] | [2] | [3] | [4] | [5] | [6] 59% [at 30 µM, active compounds read low] | [7] | [8] | [9]

C[C@@H]1CCCCO[C@@H](CN(C)Cc2ccc(C(F)(F)F)cc2)[C@H](C)CN([C@H](C)CO)C(=O)c2cc(NS(=O)(=O)c3ccc(Cl)cc3)ccc2O1
inactive: [1] | [2] | [3] | [4] | [5] | [6] -15.2% [at 1.1 µM, active compounds read low] | [7] | [8] | [9]

C[C@H](CO)N1C[C@H](C)[C@H](CN(C)S(=O)(=O)c2cccs2)OCCCC[C@H](C)Oc2ccc(NC(=O)NC3CCCCC3)cc2C1=O
inactive: [1] | [2] | [3] | [4] | [5] | [6] 9.21% [at 0.26 µM, active compounds read low] | [7] | [8] | [9]

C[C@@H]1CN([C@@H](C)CO)C(=O)Cc2cc(NC(=O)Nc3ccc(C(F)(F)F)cc3)ccc2O[C@H]1CN(C)S(=O)(=O)c1ccc(F)cc1
inactive: [1] | [2] | [3] | [4] | [5] | [6] 16.6% [at 1 µM, active compounds read low] | [7] | [8] | [9]

C[C@@H]1CCCCO[C@H](CN(C)C(=O)Nc2ccc(F)cc2)[C@@H](C)CN([C@@H](C)CO)C(=O)c2cc(NC(=O)Nc3ccc(C(F)(F)F)cc3)ccc2O1
inactive: [1] | [2] | [3] | [4] | [5] | [6] 19.8% [at 0.26 µM, active compounds read low] | [7] | [8] | [9]

C[C@@H]1CN([C@@H](C)CO)C(=O)c2ccccc2-c2ccccc2CO[C@H]1CN(C)Cc1ccccc1C(F)(F)F
inactive: [1] | [2] | [3] | [4] | [5] | [6] 28.3% [at 16 µM, active compounds read low] | [7] | [8] | [9]

C[C@H]1CCCCO[C@H](CN(C)C(=O)Nc2ccc(C(F)(F)F)cc2)[C@@H](C)CN([C@@H](C)CO)C(=O)c2cc(NC(=O)c3ccncc3)ccc2O1
inactive: [1] | [2] | [3] | [4] | [5] | [6] -23.2% [at 0.26 µM, active compounds read low] | [7] | [8] | [9]

C[C@@H]1CCCCO[C@H](CN(C)Cc2ccccc2)[C@H](C)CN([C@H](C)CO)C(=O)c2cc(NC(=O)Nc3ccc(C(F)(F)F)cc3)ccc2O1
inactive: [1] | [2] | [3] | [4] | [5] | [6] -9.62% | [7] | [8] | [9]

COc1ccccc1S(=O)(=O)N(C)C[C@@H]1Oc2cc(C#CCC3CCCC3)ccc2S(=O)(=O)N([C@@H](C)CO)C[C@@H]1C
inactive: [1] | [2] | [3] | [4] | [5] | [6] -15.5% | [7] | [8] | [9]

C[C@@H]1CCCCO[C@@H](CN(C)C(=O)C2CCCCC2)[C@H](C)CN([C@H](C)CO)C(=O)c2cc(NC(=O)Nc3ccc(F)cc3)ccc2O1
inactive: [1] | [2] | [3] | [4] | [5] | [6] -21.5% | [7] | [8] | [9]

C[C@@H]1CN([C@@H](C)CO)C(=O)c2cc(NS(=O)(=O)c3ccc(F)cc3)ccc2O[C@@H](C)CCCCO[C@H]1CN(C)Cc1ccc(C(F)(F)F)cc1
inactive: [1] | [2] | [3] | [4] | [5] | [6] -20.3% [at 0.26 µM, active compounds read low] | [7] | [8] | [9]

C[C@@H]1CN([C@@H](C)CO)C(=O)Cc2cc(N(C)C)ccc2O[C@H]1CN(C)Cc1ccc(Oc2ccccc2)cc1
inactive: [1] | [2] | [3] | [4] | [5] | [6] -11.3% [at 4.2 µM, active compounds read low] | [7] | [8] | [9]

Cc1ccc(S(=O)(=O)Nc2ccc3c(c2)C(=O)N([C@@H](C)CO)C[C@@H](C)[C@@H](CN(C)Cc2ccc(C(F)(F)F)cc2)OCCCC[C@H](C)O3)cc1
inactive: [1] | [2] | [3] | [4] | [5] | [6] -14.9% [at 2.1 µM, active compounds read low] | [7] | [8] | [9]

C[C@H](CO)N1C[C@H](C)[C@@H](CN(C)Cc2ccc(C(F)(F)F)cc2)Oc2ccc(NS(=O)(=O)c3ccc(F)cc3)cc2CC1=O
inactive: [1] | [2] | [3] | [4] | [5] | [6] 24.7% [at 16 µM, active compounds read low] | [7] | [8] | [9]

C[C@@H]1CN([C@@H](C)CO)C(=O)Cc2cc(NC(=O)Nc3ccc(F)cc3)ccc2O[C@H]1CN(C)Cc1ccc(Cl)c(Cl)c1
inactive: [1] | [2] | [3] | [4] | [5] | [6] 11.5% [at 4.2 µM, active compounds read low] | [7] | [8] | [9]

C[C@H](CO)N1C[C@H](C)[C@H](CN(C)C(=O)NC2CCCCC2)OCCCC[C@H](C)Oc2ccc(NC(=O)Nc3ccc(C(F)(F)F)cc3)cc2C1=O
inactive: [1] | [2] | [3] | [4] | [5] | [6] 11.8% [at 2.1 µM, active compounds read low] | [7] | [8] | [9]

O=C(Nc1ccc(C(F)(F)F)cc1)N1C[C@@H]2N[C@H](C1)C2c1ccc(-c2ccccc2)cc1 (some centres not stated)
inactive: [1] | [2] | [3] | [4] | [5] | [6] 13.9% [at 0.26 µM, active compounds read low] | [7] | [8] | [9]

C[C@@H]1CCCCO[C@@H](CN(C)Cc2ccc(C(F)(F)F)cc2)[C@H](C)CN([C@H](C)CO)C(=O)c2cc(NC(=O)Cc3ccccc3)ccc2O1
inactive: [1] | [2] | [3] | [4] | [5] | [6] -36.2% | [7] | [8] | [9]

COc1ccc(NC(=O)Nc2ccc3c(c2)C(=O)N([C@@H](C)CO)C[C@@H](C)[C@@H](CN(C)Cc2ccc(C(F)(F)F)cc2)OCCCC[C@@H](C)O3)cc1
inactive: [1] | [2] | [3] | [4] | [5] | [6] -11.3% | [7] | [8] | [9]
